Source: PubChem BioAssay (NCI)
The panel holds about 83,000 compounds, 20% with a hit somewhere; the sample as a whole holds those more often.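 For each line, cells grew in 96-well plates with the test compound present at a single concentration for 48 hours.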 A number with no mark means an inactive call. The source made the active and inactive calls. Rule for the calls: active = growth percent below 10; inactive = the rest.

system: EKVX NSCLC; test: NCI-60 one-dose screen, 48 h (100 = growth as untreated, 0 = no growth, -100 = all killed); details: 10 µM unless noted

| SMILES | growth |
| --- | --- |
| O=c1[nH]c2ccc(Cl)cc2cc1CSc1ccccc1Nc1nccc(-c2ccc(Cl)cc2)n1 | 80.5% |
| CC(C)(C)OC(=O)N1C(=O)c2c(c3c4ccccc4[nH]c3c3ccc4ccccc4c23)C1=O | 67.7% |
| CNC(=O)c1cc(-c2ccc(NC(=O)Nc3ccc(N4CCN(C)CC4)c(C(F)(F)F)c3)cc2)nc2cccnc12 | -74% (active) |
| C/C(=N/NC(N)=S)c1ccc(Nc2nc(SCC(C)C)nc(-c3ccc(F)cc3)c2C#N)cc1 | -0.0417% (active) |
| CCCCN1C(=O)/C(=c2\sc3n(c2=O)C2C(NN=3)N(CC)C(=O)N2CC)c2cc(Cl)ccc21 (stereo unspecified) | 80.7% |
| COc1cc(-c2nc3ccc(-c4nnc(SCC(=O)Nc5ccc(C(C)=O)cc5)o4)cc3[nH]2)cc(OC)c1OC | 94% |
| N#Cc1c(-c2ccc(Cl)cc2)nc(SCc2ccc(F)cc2)nc1N1CCNCC1 | 73.7% |
| Cn1cc(-c2cc(N)n3nc(-c4cn(C)c5ccc(Br)cc45)cc3n2)c2cc(Br)ccc21 | 90.7% |
| Cc1cc(C(=O)Nc2sc3c(c2C(N)=O)CCC(=O)C3)ccc1OCCN1CCCCC1 | 107% |
| NS(=O)(=O)c1ccc(Nc2nc(SCC(=O)c3ccc(Cl)cc3)nc3ccccc23)cc1 | 90.6% |
| CC(C)(C)Nc1nc2c(OCCc3ccccc3)cccn2c1-c1ccc(O)cc1 | 38.9% |
| CCOc1ccc2nc(NC(=O)c3ccc(C(F)(F)F)cc3)sc2c1 | 102% |
| N#Cc1c(-c2ccc(Cl)cc2)nc(SCc2ccc([N+](=O)[O-])cc2)nc1N1CCNCC1 | 51.9% |
| Cc1cccc(/C=C/c2nn3c(-c4ccco4)nnc3s2)c1 | 81.3% |
| Cc1sc2c(c1C)c(=O)nc1c(-c3nc(-c4ccc(F)cc4)no3)n[nH]n12 | 95.2% |
| C[C@@H]1CN(c2ccc3ncc(C#Cc4cncc(C(=O)Nc5ccc(CN6CCN(C)CC6)c(C(F)(F)F)c5)c4)n3n2)C[C@H](C)O1 | -18.9% (active) |
| Nc1c(C(=O)Nc2ccc(Cl)cc2)sc2nc(-c3cnccn3)cc(-c3cccs3)c12 | 71.7% |
| O=c1[nH]c2ccccc2cc1CSc1ccccc1Nc1nccc(-c2ccc(C(F)(F)F)cc2)n1 | 64.7% |
| Cc1c(Nc2nnc(SCC(=O)Nc3sc4c(c3C#N)CCCC4)s2)c(=O)n(-c2ccccc2)n1C | 97.4% |

| SMILES | growth |
| --- | --- |
| CS(=O)(=O)c1ccc(-c2nc3ccccn3c2C=Nc2ccc(Cl)cc2)cc1 | 100% |
| N[C@@H](Cc1cn(-c2c3ccccc3nc3ccccc23)nn1)C(=O)O | 101% |
| CC(C)(C)Nc1nc2c(OCCc3ccccc3)cccn2c1-c1cccc(F)c1 | 5.55% (active) |
| CCN1C(=S)N(c2ccccc2)C2NC(=O)N(/N=C/C=C/c3ccccc3OC)C21 (stereo unspecified) | 89.7% |
| CCOC(=O)c1csc(NC(=O)CSc2nc3sc4c(c3c(=O)n2-c2ccc(Cl)cc2)CCCC4)n1 | 90.6% |
| Cc1ccc(CNS(=O)(=O)/N=C2\NC(=O)NC2=C(Cl)Cl)cc1 | 95.6% |
| CO/N=C1\CCc2c(sc(NC(=O)c3cccc(C(F)(F)F)c3)c2C(N)=O)C1 | 30.7% |
| O=C(CSc1nc2sc3c(c2c(=O)n1-c1ccc(Cl)cc1)CCCC3)N/N=C/c1ccc(F)cc1 | 90.3% |
| CN1CCN(Cc2ccc(NC(=O)c3cncc(C#Cc4cnc5[nH]ncc5c4)c3)cc2C(F)(F)F)CC1 | 55.4% |
| CC(C)(C)Nc1nc2c(OCCc3ccccc3)cccn2c1-c1ccc(Cl)cc1 | 5.46% (active) |
| N#Cc1c(-c2ccc(Cl)cc2)nc(SCc2ccccc2)nc1N1CCNCC1 | 71.6% |
| COc1ccc(/C=C/C(=O)c2ccc(NC(=O)CSc3nnc(-c4ccc5nc(-c6ccc(Cl)cc6)[nH]c5c4)o3)cc2)cc1 | 103% |
| CC(=O)Nc1cc(F)cc(-c2ccc3[nH]cc(-c4ccccc4)c3n2)c1 | 43.7% |
| C=CCSc1ccc2c(c1)C(N1CCNCC1)=Nc1ccccc1O2 | 79.7% [8.25 µM] |
| Fc1ccc(-c2nc(C(Cl)Cl)nc3cc(-c4ccccc4)nn23)cc1 | 0.294% (active) |
| COc1ccc(NC2=C(Cl)C(=O)C(C)=C(C)C2=O)cc1OC | 74.3% |
| O=C1[C@H]2Cc3c([nH]c4ccccc34)[C@@H](c3ccc(Br)cc3)N2C(=O)CN1C1CCN(Cc2ccccc2)CC1 | 35.5% |
| Cn1c(SCC(=O)c2cccs2)nc2ccccc2c1=O | 73.1% |
| C/C(=C(/c1ccc(Cl)cc1)c1ccc(OCCN)cc1)c1ccc(C)cc1 | 98.8% |

system: SN12C renal; test: as above; details: 10 µM unless noted

| SMILES | growth |
| --- | --- |
| O=c1[nH]c2ccc(Cl)cc2cc1CSc1ccccc1Nc1nccc(-c2ccc(Cl)cc2)n1 | 87.1% |
| CC(C)(C)OC(=O)N1C(=O)c2c(c3c4ccccc4[nH]c3c3ccc4ccccc4c23)C1=O | 52.6% |
| CNC(=O)c1cc(-c2ccc(NC(=O)Nc3ccc(N4CCN(C)CC4)c(C(F)(F)F)c3)cc2)nc2cccnc12 | -73.4% (active) |
| C/C(=N/NC(N)=S)c1ccc(Nc2nc(SCC(C)C)nc(-c3ccc(F)cc3)c2C#N)cc1 | 12.7% |
| CCCCN1C(=O)/C(=c2\sc3n(c2=O)C2C(NN=3)N(CC)C(=O)N2CC)c2cc(Cl)ccc21 (stereo unspecified) | 82% |
| COc1cc(-c2nc3ccc(-c4nnc(SCC(=O)Nc5ccc(C(C)=O)cc5)o4)cc3[nH]2)cc(OC)c1OC | 92.8% |
| N#Cc1c(-c2ccc(Cl)cc2)nc(SCc2ccc(F)cc2)nc1N1CCNCC1 | 52.2% |
| Cn1cc(-c2cc(N)n3nc(-c4cn(C)c5ccc(Br)cc45)cc3n2)c2cc(Br)ccc21 | 90.3% |
| Cc1cc(C(=O)Nc2sc3c(c2C(N)=O)CCC(=O)C3)ccc1OCCN1CCCCC1 | 92.5% |
| NS(=O)(=O)c1ccc(Nc2nc(SCC(=O)c3ccc(Cl)cc3)nc3ccccc23)cc1 | 88.1% |
| CC(C)(C)Nc1nc2c(OCCc3ccccc3)cccn2c1-c1ccc(O)cc1 | 64.3% |
| CCOc1ccc2nc(NC(=O)c3ccc(C(F)(F)F)cc3)sc2c1 | 101% |
| N#Cc1c(-c2ccc(Cl)cc2)nc(SCc2ccc([N+](=O)[O-])cc2)nc1N1CCNCC1 | 1.59% (active) |
| Cc1cccc(/C=C/c2nn3c(-c4ccco4)nnc3s2)c1 | 94.8% |
| Cc1sc2c(c1C)c(=O)nc1c(-c3nc(-c4ccc(F)cc4)no3)n[nH]n12 | 98.2% |
| C[C@@H]1CN(c2ccc3ncc(C#Cc4cncc(C(=O)Nc5ccc(CN6CCN(C)CC6)c(C(F)(F)F)c5)c4)n3n2)C[C@H](C)O1 | -26.7% (active) |
| Nc1c(C(=O)Nc2ccc(Cl)cc2)sc2nc(-c3cnccn3)cc(-c3cccs3)c12 | 66.6% |
| O=c1[nH]c2ccccc2cc1CSc1ccccc1Nc1nccc(-c2ccc(C(F)(F)F)cc2)n1 | 70.3% |
| Cc1c(Nc2nnc(SCC(=O)Nc3sc4c(c3C#N)CCCC4)s2)c(=O)n(-c2ccccc2)n1C | 106% |

| SMILES | growth |
| --- | --- |
| CS(=O)(=O)c1ccc(-c2nc3ccccn3c2C=Nc2ccc(Cl)cc2)cc1 | 81.6% |
| N[C@@H](Cc1cn(-c2c3ccccc3nc3ccccc23)nn1)C(=O)O | 98.2% |
| CC(C)(C)Nc1nc2c(OCCc3ccccc3)cccn2c1-c1cccc(F)c1 | 6.27% (active) |
| CCN1C(=S)N(c2ccccc2)C2NC(=O)N(/N=C/C=C/c3ccccc3OC)C21 (stereo unspecified) | 87.5% |
| CCOC(=O)c1csc(NC(=O)CSc2nc3sc4c(c3c(=O)n2-c2ccc(Cl)cc2)CCCC4)n1 | 94.9% |
| Cc1ccc(CNS(=O)(=O)/N=C2\NC(=O)NC2=C(Cl)Cl)cc1 | 26.4% |
| CO/N=C1\CCc2c(sc(NC(=O)c3cccc(C(F)(F)F)c3)c2C(N)=O)C1 | 15.6% |
| O=C(CSc1nc2sc3c(c2c(=O)n1-c1ccc(Cl)cc1)CCCC3)N/N=C/c1ccc(F)cc1 | 97.1% |
| CN1CCN(Cc2ccc(NC(=O)c3cncc(C#Cc4cnc5[nH]ncc5c4)c3)cc2C(F)(F)F)CC1 | 14.4% |
| CC(C)(C)Nc1nc2c(OCCc3ccccc3)cccn2c1-c1ccc(Cl)cc1 | 10.3% |
| N#Cc1c(-c2ccc(Cl)cc2)nc(SCc2ccccc2)nc1N1CCNCC1 | 54.9% |
| COc1ccc(/C=C/C(=O)c2ccc(NC(=O)CSc3nnc(-c4ccc5nc(-c6ccc(Cl)cc6)[nH]c5c4)o3)cc2)cc1 | 93.4% |
| CC(=O)Nc1cc(F)cc(-c2ccc3[nH]cc(-c4ccccc4)c3n2)c1 | 32.7% |
| C=CCSc1ccc2c(c1)C(N1CCNCC1)=Nc1ccccc1O2 | 77.3% [8.25 µM] |
| Fc1ccc(-c2nc(C(Cl)Cl)nc3cc(-c4ccccc4)nn23)cc1 | 42.5% |
| COc1ccc(NC2=C(Cl)C(=O)C(C)=C(C)C2=O)cc1OC | 88.9% |
| O=C1[C@H]2Cc3c([nH]c4ccccc34)[C@@H](c3ccc(Br)cc3)N2C(=O)CN1C1CCN(Cc2ccccc2)CC1 | 12.9% |
| Cn1c(SCC(=O)c2cccs2)nc2ccccc2c1=O | 91.8% |
| C/C(=C(/c1ccc(Cl)cc1)c1ccc(OCCN)cc1)c1ccc(C)cc1 | 95.7% |
